Inconclusive results are not listed. Calls of active or inactive are those of the source. Unless noted, the call rests on the fitted dose curve.
Columns and labels:
[1] = biological target: DNA dC->dU-editing enzyme APOBEC-3G (Homo sapiens) (UniProt Q9HC16); assay: qHTS for inhibitors of Vif-A3G interactions: Validation (AID 588379; active means well fitted curve in the direction sought with a large enough effect; an effect the other way counts as inactive or inconclusive; further: 0% is about no effect)
Procedure, shortened: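 Yellow fluorescence (Ex 488, Em 500-530) of Vif-coexpressing HeLa A3G-eYFP cells, scanned by Acumen cytometer, reports blocked A3G degradation. Cells plated at 700/well overnight at 37 deg C before compound addition, then a further overnight compound incubation at 37 deg C.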

[2] = biological target: Androgen receptor (Homo sapiens) (UniProt P10275); assay: qHTS assay for small molecule agonists of androgen receptor signaling (AID 588515; active means well fitted curve in the direction sought with a large enough effect in the signal ratio, with a control signal flat; the % refers to the signal ratio; further: on the % scale 0 is the no-effect control and ±100 the full control effect); settings: AR-UAS-bla HEK293, beta-lactamase ratio, agonist 16 h; activation: active compounds read high
Procedure, shortened: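 Stimulation of an AR-responsive β-lactamase reporter in GripTite HEK293 cells was measured after 16 h compound exposure at 37 °C, via CCF4 fluorescence after 2 h RT. EC50 from Hill fits, normalized to R1881 at 30 nM.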

[3] = biological target: Androgen receptor (Homo sapiens) (UniProt P10275); assay: qHTS assay for small molecule antagonists of androgen receptor signaling (AID 588516; active means well fitted curve in the direction sought with a large enough effect in the signal ratio, with a control signal flat, not every such curve was filed as active; the % refers to the signal ratio; further: on the % scale 0 is the no-effect control and ±100 the full control effect)
Procedure, shortened: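 AR-UAS-bla GripTite HEK 293 cells (2000/well) treated with compound titrations plus 10 nM R1881 for 16 h at 37C. Beta-lactamase read by CCF4 FRET (460/530 nm); IC50 from Hill fits, normalized to R1881 and DMSO control wells.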

[4] = biological target: Bile acid receptor (Homo sapiens) (UniProt Q96RI1); assay: qHTS assay for small molecule antagonists of farnesoid X receptor signaling (AID 588526); further: on the % scale 0 is the no-effect control and ±100 the full control effect
Procedure, shortened: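 Beta-lactamase reporter antagonist mode: HEK293T FXR-UAS-bla cells, titrated compound, CDCA stimulation, 16 h 37 C, CCF4 dye 2 h RT. Data normalized to CDCA 50 uM and DMSO; Hill-fit IC50.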

[5] = biological target: Glucocorticoid receptor (Homo sapiens) (UniProt P04150); assay: qHTS assay for small molecule agonists of glucocorticoid receptor signaling (AID 588532; active means well fitted curve in the direction sought with a large enough effect in the signal ratio, with a control signal flat; the % refers to the signal ratio;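 further: 100% = dexamethasone at 0.1 µM and 0% = DMSO only wells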); settings: HeLa MMTV-bla, beta-lactamase ratio, agonist, 18 h; active compounds read high; percent of dexamethasone control, DMSO zero
Procedure, shortened: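 Agonist-mode qHTS: GRE-driven beta-lactamase in HeLa cells exposed 18 h to titrated compounds (up to 92 uM), then CCF4 ratio read after 2 h at RT; Hill-fitted EC50, efficacy relative to 0.1 uM dexamethasone.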

[6] = qHTS assay for small molecule agonists of the antioxidant response element (ARE) signaling pathway (AID 651741; active means well fitted activation curve with a large enough effect in the signal ratio; the % refers to the signal ratio; further: % of control where 0% means no effect)
Procedure, shortened: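 Beta-lactamase reporter under ARE control in HepG2 cells, 2,000 per well, was induced by 16 h compound treatment at 37 C. Read-out was fluorescence from LiveBLAzer B/G FRET substrate after 2 h at room temperature.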

[7] = qHTS assay for small molecule activators of the p53 signaling pathway (AID 651743; active means well fitted activation curve with a large enough effect in the signal ratio, not every such curve was filed as active; the % refers to the signal ratio; further: series mostly up to about 92 µM; % of control where 0% means no effect); settings: HCT-116 p53RE-bla, beta-lactamase FRET ratio, 16 h; activation: active compounds read high
Procedure, shortened: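 After 16 hours compound treatment at 37 C, HCT-116 cells stably expressing p53RE-driven beta-lactamase were loaded with LiveBLAzer B/G FRET substrate for 2 hours at room temperature. Fluorescence intensity served as the p53 activation read-out.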

[8] = biological target: Peroxisome proliferator-activated receptor gamma (Homo sapiens) (UniProt P37231); assay: qHTS assay for small molecule antagonists of peroxisome proliferator-activated receptor gamma signaling (AID 588537; active means well fitted inhibition curve with a large enough effect in the signal ratio, with a control signal flat, not every such curve was filed as active; the % refers to the signal ratio;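 further: reporter cells co-stimulated with 50 nM rosiglitazone agonist during compound treatment; % of control where 0% means no effect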)
Procedure, shortened: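 Antagonist-mode β-lactamase reporter screen run as a titration series. HEK293 PPARγ-UAS-bla cells are stimulated with rosiglitazone (50 nM final) for 16 h, then CCF4 is read at 460/530 nm. Data are scaled between DMSO and rosiglitazone and fitted to the Hill equation.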

[9] = biological target: Vitamin D3 receptor (Homo sapiens) (UniProt P11473); assay: qHTS assay for small molecule agonists of vitamin D receptor signaling (AID 588543);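 further: 0% = DMSO basal and 100% = reference agonist control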
Procedure, shortened: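 VDR-UAS-bla HEK293T cells, 2000/well, 2% charcoal-stripped FBS; compound titration 16 h at 37 C; CCF4 beta-lactamase ratio read. Normalized to 50 nM 1-alpha,25-dihydroxyvitamin D3 (100%) and DMSO; Hill fit gives EC50, efficacy.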

[10] = biological target: Thyroid hormone receptor beta (Homo sapiens) (UniProt P10828); assay: qHTS assay for small molecule antagonists of thyroid hormone receptor beta signaling (AID 588547; active means well fitted inhibition curve with a large enough effect in the signal ratio, with a control signal flat, not every such curve was filed as active; the % refers to the signal ratio;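 further: cells stimulated with 0.4 nM T3 agonist during compound exposure; series mostly up to about 77 µM; on the % scale 0 is the no-effect control and ±100 the full control effect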); settings: TR-UAS-bla HEK293, beta-lactamase ratio, antagonist mode, 18 h
Procedure, shortened: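 Inhibition of T3-driven (0.4nM final) beta-lactamase reporter activity was measured over 0.59 nM to 92 uM compound after 18 h at 37 C. The cells were GripTite HEK293 TR-UAS-bla in charcoal/dextran-stripped serum, with CCF4 ratio read-out and IC50 from Hill fits.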

[11] = biological target: Vitamin D3 receptor (Homo sapiens) (UniProt P11473); assay: qHTS assay for small molecule antagonists of vitamin D receptor signaling (AID 588541)
Procedure, shortened: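 Antagonist-mode beta-lactamase reporter assay: HEK293T VDR-UAS-bla cells were exposed to titrated compound alongside 1-alpha,25-dihydroxyvitamin D3 at 3 nM final for 16 h. Values were normalized to the 50 nM agonist control and DMSO basal, with IC50 and efficacy from Hill equation fits.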

[12] = biological target: Cytochrome P450 3A4 (Homo sapiens) (UniProt P08684); assay: qHTS Assay for Activators of Cytochrome P450 3A4 (AID 885; active means well fitted curve in the direction sought with a large enough effect; an effect the other way counts as inactive or inconclusive; further: nearly all actives have a fitted effect of over 65% in size)
Procedure, shortened: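 CYP3A4 activity: Luciferin-PPXE O-dealkylation, 25uM substrate, 200mM KPO4, RT throughout. Read-out is luciferase luminescence; higher values reflect activation.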

Glucocorticoid receptor (Homo sapiens), sequence (P04150 whole entry, looked up): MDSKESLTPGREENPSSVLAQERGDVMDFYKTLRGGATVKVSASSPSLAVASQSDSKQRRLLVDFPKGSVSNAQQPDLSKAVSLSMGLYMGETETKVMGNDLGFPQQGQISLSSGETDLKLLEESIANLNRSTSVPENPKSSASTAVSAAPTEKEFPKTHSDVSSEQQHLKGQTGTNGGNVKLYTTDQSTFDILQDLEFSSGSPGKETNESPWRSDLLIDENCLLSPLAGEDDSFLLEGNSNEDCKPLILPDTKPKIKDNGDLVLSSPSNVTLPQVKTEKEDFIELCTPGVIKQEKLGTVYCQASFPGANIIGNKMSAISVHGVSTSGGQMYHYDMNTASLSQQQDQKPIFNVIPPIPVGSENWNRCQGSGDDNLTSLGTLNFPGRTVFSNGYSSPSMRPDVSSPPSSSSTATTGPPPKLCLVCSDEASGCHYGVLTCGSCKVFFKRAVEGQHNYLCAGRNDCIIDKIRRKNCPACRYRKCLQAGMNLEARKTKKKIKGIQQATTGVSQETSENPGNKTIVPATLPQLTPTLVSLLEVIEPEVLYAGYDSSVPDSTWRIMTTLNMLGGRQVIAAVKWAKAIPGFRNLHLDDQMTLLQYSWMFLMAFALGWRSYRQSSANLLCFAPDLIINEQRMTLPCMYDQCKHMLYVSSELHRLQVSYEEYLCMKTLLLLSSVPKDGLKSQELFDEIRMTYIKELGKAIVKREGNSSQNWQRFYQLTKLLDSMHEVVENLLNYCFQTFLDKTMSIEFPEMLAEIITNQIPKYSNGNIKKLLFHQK
Vitamin D3 receptor (Homo sapiens), sequence (P11473 whole entry, looked up): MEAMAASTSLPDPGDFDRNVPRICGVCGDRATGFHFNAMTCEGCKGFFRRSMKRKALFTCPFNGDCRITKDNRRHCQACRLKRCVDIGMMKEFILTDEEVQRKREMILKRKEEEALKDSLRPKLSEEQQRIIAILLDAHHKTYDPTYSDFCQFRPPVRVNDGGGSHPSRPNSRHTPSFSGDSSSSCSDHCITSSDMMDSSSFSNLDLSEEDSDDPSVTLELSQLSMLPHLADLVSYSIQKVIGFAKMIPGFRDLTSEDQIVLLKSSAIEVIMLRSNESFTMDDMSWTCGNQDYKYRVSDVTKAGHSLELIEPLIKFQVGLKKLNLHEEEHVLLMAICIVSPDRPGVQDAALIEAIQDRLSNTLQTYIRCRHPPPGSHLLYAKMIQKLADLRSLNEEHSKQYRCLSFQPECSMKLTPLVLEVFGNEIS
Thyroid hormone receptor beta (Homo sapiens), sequence (P10828 whole entry, looked up): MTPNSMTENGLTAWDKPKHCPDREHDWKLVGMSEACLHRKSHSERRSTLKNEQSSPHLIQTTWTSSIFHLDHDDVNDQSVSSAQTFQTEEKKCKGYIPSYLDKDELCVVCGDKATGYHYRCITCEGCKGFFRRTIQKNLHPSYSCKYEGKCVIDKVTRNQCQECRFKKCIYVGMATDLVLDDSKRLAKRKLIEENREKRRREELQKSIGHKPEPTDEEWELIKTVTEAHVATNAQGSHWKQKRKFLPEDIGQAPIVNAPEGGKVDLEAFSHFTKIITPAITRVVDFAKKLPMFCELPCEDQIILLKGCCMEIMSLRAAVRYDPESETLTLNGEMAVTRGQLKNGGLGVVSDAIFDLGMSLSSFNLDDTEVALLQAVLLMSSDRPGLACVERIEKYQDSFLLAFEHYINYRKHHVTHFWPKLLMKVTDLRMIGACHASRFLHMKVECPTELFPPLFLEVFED
Androgen receptor (Homo sapiens), sequence (P10275 whole entry, looked up): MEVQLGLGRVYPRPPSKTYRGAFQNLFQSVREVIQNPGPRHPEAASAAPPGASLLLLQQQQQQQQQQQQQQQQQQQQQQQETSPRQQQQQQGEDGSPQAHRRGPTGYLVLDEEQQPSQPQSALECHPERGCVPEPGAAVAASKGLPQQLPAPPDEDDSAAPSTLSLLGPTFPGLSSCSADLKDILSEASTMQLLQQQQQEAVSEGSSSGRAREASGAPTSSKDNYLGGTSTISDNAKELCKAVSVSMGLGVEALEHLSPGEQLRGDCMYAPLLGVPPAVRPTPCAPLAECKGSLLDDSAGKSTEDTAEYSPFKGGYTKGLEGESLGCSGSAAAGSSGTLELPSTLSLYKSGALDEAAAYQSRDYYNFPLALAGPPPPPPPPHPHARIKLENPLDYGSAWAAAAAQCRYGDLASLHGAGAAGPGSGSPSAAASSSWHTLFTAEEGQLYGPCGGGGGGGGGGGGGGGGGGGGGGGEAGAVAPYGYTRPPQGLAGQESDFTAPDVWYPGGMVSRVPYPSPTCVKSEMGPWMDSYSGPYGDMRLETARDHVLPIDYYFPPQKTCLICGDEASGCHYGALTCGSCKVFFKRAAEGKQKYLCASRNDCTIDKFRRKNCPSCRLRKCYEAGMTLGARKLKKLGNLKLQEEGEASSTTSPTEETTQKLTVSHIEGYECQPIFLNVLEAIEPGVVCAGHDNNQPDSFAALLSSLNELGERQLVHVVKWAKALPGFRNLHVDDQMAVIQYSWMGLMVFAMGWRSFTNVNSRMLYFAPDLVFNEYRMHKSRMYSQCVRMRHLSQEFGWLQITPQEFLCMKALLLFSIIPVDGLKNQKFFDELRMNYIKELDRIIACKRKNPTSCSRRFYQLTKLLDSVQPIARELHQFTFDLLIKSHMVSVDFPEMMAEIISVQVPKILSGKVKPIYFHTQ
Bile acid receptor (Homo sapiens), sequence (Q96RI1 whole entry, looked up): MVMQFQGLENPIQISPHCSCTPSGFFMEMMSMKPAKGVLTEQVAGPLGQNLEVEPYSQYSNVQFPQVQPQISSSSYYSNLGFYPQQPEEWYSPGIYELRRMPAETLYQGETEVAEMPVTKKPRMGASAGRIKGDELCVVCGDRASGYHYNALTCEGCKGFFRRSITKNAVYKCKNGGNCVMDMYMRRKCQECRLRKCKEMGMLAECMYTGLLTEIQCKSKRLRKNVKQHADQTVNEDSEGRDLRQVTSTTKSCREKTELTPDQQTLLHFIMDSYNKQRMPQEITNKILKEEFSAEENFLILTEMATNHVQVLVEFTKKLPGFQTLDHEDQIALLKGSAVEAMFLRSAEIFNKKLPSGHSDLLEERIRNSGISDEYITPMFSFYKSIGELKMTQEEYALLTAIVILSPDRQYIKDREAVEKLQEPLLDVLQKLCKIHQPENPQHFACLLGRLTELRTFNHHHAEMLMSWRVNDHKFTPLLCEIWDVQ
DNA dC->dU-editing enzyme APOBEC-3G (Homo sapiens), sequence (Q9HC16 whole entry, looked up): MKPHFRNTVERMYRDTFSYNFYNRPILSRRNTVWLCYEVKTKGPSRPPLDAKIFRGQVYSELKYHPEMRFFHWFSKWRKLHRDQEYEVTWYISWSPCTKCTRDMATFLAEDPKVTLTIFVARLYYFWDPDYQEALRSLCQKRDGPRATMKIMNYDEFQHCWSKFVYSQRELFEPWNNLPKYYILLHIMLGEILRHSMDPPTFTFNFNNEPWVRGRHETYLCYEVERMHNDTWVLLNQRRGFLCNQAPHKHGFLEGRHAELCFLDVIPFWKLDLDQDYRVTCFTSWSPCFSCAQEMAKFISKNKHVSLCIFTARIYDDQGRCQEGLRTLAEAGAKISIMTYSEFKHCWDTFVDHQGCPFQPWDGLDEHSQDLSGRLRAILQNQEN
Peroxisome proliferator-activated receptor gamma (Homo sapiens), sequence (P37231 whole entry, looked up): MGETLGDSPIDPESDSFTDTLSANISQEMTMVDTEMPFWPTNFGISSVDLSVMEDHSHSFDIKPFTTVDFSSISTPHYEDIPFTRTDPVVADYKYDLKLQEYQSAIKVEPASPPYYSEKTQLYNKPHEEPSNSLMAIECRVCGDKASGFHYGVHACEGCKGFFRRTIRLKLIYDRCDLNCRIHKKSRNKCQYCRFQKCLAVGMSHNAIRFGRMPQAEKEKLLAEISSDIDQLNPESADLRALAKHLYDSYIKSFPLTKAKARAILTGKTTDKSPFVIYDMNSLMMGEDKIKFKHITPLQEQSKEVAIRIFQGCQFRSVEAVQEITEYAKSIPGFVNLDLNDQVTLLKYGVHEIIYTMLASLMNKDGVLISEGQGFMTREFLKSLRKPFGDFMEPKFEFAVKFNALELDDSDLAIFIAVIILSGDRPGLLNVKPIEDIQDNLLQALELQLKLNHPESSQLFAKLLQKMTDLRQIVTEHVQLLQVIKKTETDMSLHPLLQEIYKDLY
Cytochrome P450 3A4 (Homo sapiens), sequence (P08684 whole entry, looked up): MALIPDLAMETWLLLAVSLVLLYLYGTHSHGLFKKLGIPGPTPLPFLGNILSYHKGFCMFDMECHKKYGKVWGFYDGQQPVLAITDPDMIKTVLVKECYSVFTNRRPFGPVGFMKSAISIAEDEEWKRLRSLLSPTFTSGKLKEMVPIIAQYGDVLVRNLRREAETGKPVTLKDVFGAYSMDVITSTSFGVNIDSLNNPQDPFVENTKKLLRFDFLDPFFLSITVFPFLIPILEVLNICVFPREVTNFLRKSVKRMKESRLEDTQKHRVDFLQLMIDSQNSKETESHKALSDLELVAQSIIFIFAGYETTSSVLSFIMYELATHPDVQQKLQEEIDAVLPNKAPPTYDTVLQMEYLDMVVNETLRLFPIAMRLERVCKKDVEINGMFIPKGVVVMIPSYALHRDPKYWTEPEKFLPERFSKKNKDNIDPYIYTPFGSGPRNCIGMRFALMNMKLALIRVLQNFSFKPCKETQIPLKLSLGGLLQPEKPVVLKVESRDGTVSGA

CC[C@]12CCCN3CCc4c(n(c5ccccc45)C(=O)C1)[C@H]32
inactive: Potency [1]

CCCCCCCCCCCCCCN
inactive: activation [2] 2.33% | outcome [3] | Potency [4] | activation [5] -4.59% | Potency [6] | activation [7] 2.13%

COC(=O)c1cccc(C(=O)OC)c1
inactive: activation [2] -4.83% | outcome [3] | Potency [8] | outcome [9] | activity change % (negative = inhibition) [10] 1.41%

COC(=O)c1cccc(C)c1S(=O)(=O)NC(=O)Nc1nc(OCC(F)(F)F)nc(N(C)C)n1
inactive: activation [2] 3.18% | Potency [4] | activation [5] -2.8% | Potency [8] | Potency [11] | activity change % (negative = inhibition) [10] 11.3% | Potency [6]

CNc1nc(=O)n(C2CCCCC2)c(=O)n1C
inactive: activation [2] -4.83% | outcome [3] | Potency [4] | activation [5] -5.96% | Potency [8] | Potency [11] | outcome [9] | Potency [6] | activation [7] 0.353%

CCCCCCCC[Si](Cl)(Cl)Cl
inactive: activation [2] 3.85% | Potency [4] | activation [5] -0.511% | Potency [8] | Potency [11] | outcome [9] | activity change % (negative = inhibition) [10] -0.14% | activation [7] 0.514%

CC(=O)c1c(O)c(C)c(O)c2c1OC1=CC(=O)C(C(C)=O)C(=O)[C@@]12C (stereo partly drawn)
inactive: Potency [12] | Potency [1]

CC1(C)CC(NCCCCCCNC2CC(C)(C)NC(C)(C)C2)CC(C)(C)N1
inactive: activation [2] 6.67% | Potency [4] | activation [5] -7.91% | Potency [8] | outcome [9] | activity change % (negative = inhibition) [10] -26.6% | activation [7] -1.03%

C[Si](Cl)(Cl)[Si](C)(Cl)Cl
inactive: activation [2] 0.564% | Potency [4] | activation [5] -3.8% | Potency [8] | outcome [9] | activity change % (negative = inhibition) [10] 3.73% | Potency [6] | activation [7] 0.0231%

O=C(O)c1ccc2c(c1)C(=O)OC2=O
inactive: activation [2] 5.43% | outcome [3] | Potency [11] | outcome [9] | activity change % (negative = inhibition) [10] 1.57% | activation [7] -0.551%

O=C(c1ccc(Cl)cc1)c1ccc(Cl)cc1
inactive: activation [2] 19.9% | outcome [3] | Potency [8] | outcome [9] | activation [7] 1.92%

COC(=O)c1c(Cl)nn(C)c1S(=O)(=O)NC(=O)Nc1nc(OC)cc(OC)n1
inactive: activation [2] 5.65% | Potency [4] | activation [5] -2.96% | Potency [8] | Potency [11] | activity change % (negative = inhibition) [10] -5.79%

C[Si](Cl)(Cl)c1ccccc1
inactive: activation [2] 5.21% | Potency [4] | activation [5] 17.8% | Potency [11] | outcome [9] | activation [7] -1.52%

CCCC/C=C\CCCCCCCCO
inactive: activation [2] 1.62% | outcome [3] | Potency [4] | Potency [8] | activity change % (negative = inhibition) [10] 3.63% | Potency [6] | activation [7] 0.706%

COc1ccc(-c2coc3ccc(OC4OC(COC(C)=O)C(OC(C)=O)C(OC(C)=O)C4OC(C)=O)c(OC(C)=O)c3c2=O)cc1 (stereo not drawn)
inactive: Potency [12] | Potency [1]

CC(C)Cc1c(C(=O)O)c(C(F)F)nc(C(F)(F)F)c1C1=NCCS1
inactive: activation [2] -2.77% | Potency [4] | Potency [8] | Potency [11] | activity change % (negative = inhibition) [10] -21.3% | Potency [6] | activation [7] -1.35%

C=Cc1ccc(P(c2ccccc2)c2ccccc2)cc1
inactive: activation [2] 8.38% | Potency [4] | activation [5] -2.27% | Potency [8] | Potency [11] | activity change % (negative = inhibition) [10] 9.12% | Potency [6]

C=C(C)C(=O)OCCCCCCCCCCCCCCCC
inactive: activation [2] 10.8% | Potency [4] | activation [5] 0.746% | Potency [8] | outcome [9] | activity change % (negative = inhibition) [10] -5.63% | Potency [6] | activation [7] -3.74%

CCCCCCCCCCCCCCCCCCN
inactive: activation [2] -9.22% | outcome [3] | activation [5] -6.46% | Potency [11] | outcome [9] | activity change % (negative = inhibition) [10] 13% | activation [7] -1.5%

CS/C(=N\O)C(=O)N(C)C
inactive: activation [2] 11.7% | outcome [3] | Potency [4] | Potency [8] | Potency [11] | activity change % (negative = inhibition) [10] -12.9% | activation [7] -0.3%

CC1(C)CC[C@]2(C(=O)O)CC[C@]3(C)C(=CCC4[C@@]5(C)CC[C@H](O)C(C)(C)C5[C@H](O)C[C@]43C)C2C1 (stereo partly drawn)
inactive: Potency [12] | Potency [1]

CCCCCCCCCc1ccccc1
inactive: activation [2] 1.05% | Potency [4] | Potency [8] | Potency [11] | activity change % (negative = inhibition) [10] 0.977% | activation [7] -0.95%

O=C(O)c1ccc(C(=O)O)c(C(=O)O)c1
inactive: activation [2] -3.3% | outcome [3] | activation [5] -1.87% | Potency [8] | activity change % (negative = inhibition) [10] 8.09%

Cn1c(=O)[nH]c(=O)n(C2CCC(O)CC2)c1=O (stereo not drawn)
inactive: activation [2] 1.63% | Potency [4] | activation [5] -2.18% | Potency [11] | outcome [9] | activity change % (negative = inhibition) [10] 3.03% | activation [7] 2.9%

CC(Cl)(Cl)C(=O)OCCOc1cc(Cl)c(Cl)cc1Cl
inactive: activation [2] 2.7% | Potency [4] | activation [5] -10.3% | Potency [8] | Potency [11] | outcome [9]

CC1(C)[C@@H](C=C(Cl)Cl)[C@@H]1C(=O)OCc1cccc(Oc2ccccc2)c1
inactive: activation [2] -22.2% | outcome [3] | activity change % (negative = inhibition) [10] 5.01% | activation [7] -0.529%

CC(=O)[C@@H]1[C@H]2[C@H](C(=O)[C@H]3OC[C@@H]2O3)[C@H]2C=Cc3ccccc3N21
inactive: Potency [12] | Potency [1]

Reference: PubChem BioAssay (NCATS)
